High-throughput results: PubChem BioAssay, National Center for Advancing Translational Sciences (NCATS)
Rows were chosen to be rich in hits. Some 8% of all compounds tested hit in one or more screens of this group.
HT1080 IDH1KD tx: qHTS for induction of synthetic lethality in tumor cells producing 2HG: qHTS for the HT-1080-IDH1KD cell line. Potency, µM (doses to about 46.1 µM), without a hit: at the highest dose activity, negative = toxicity, usual class: cytotoxic. actives 2% (n = 360,000). HT-1080 IDH1 knockdown viability, ATP luminescence, 48 h;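 also: 0% = DMSO wells and -100% = cell-free medium wells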
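Luminescent ATP read-out (CellTiter-Glo, 10 min at room temperature) after 48 h compound exposure at 37 °C gave viability of IDH1-knockdown HT-1080 cells. Activity was normalised to DMSO and cell-free wells, then fitted as concentration-response curves.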
KB-3-1 tox: qHTS assay for MDR1-selective chemotherapeutics: Primary screen using the parental adenocarcinoma cell KB-3-1; KB-3-1 viability, CellTiter-Glo ATP luminescence, 72 h; Potency, µM (highest dose often 46.1 µM), actives largely listed as cytotoxic; actives 1.4% (n = 400,000); AID 1347075, 2019; also: % is scaled to controls: 0 for no effect and ±100 for the full control effect; nearly all actives have a fitted effect of over 60% in size
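KB-3-1 cells, DMEM (no phenol red) + 10% FBS; compound by pin transfer, 72 h, 37 °C. Readout: CellTiter-Glo luminescence after 10 min. Data normalized, curve-fitted.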
KB-V1 cytotox: qHTS assay for MDR1-selective chemotherapeutics: Primary screen using the drug-selected MDR subline cells KB-V1. AID 1347076, 2019. KB-V1 MDR cells viability, CellTiter-Glo, 72 h. Potency, µM (top dose mostly 46.1 µM), actives largely listed as cytotoxic. actives 3.4% (n = 400,000); also: % is scaled to controls: 0 for no effect and ±100 for the full control effect; nearly all actives have a fitted effect of over 60% in size
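KB-V1, DMEM (no phenol red) + 10% FBS; cpd pin-transferred, titration series; 72 h, 37 degrees C; CellTiter-Glo, luminescence. Data normalized, curve-fit.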
MCF10A rereplic: A quantitative high throughput screen for small molecules that induce DNA re-replication in MCF 10a normal breast cells; MCF 10A DNA re-replication, Hoechst nuclear intensity, 48 h; Potency, µM (series often up to 46.1 µM), for inactives: at the highest dose activity, positive = re-replication, most hits filed as activators; actives 2.9% (n = 350,000); also: % of control where 0% means no effect; nearly all actives have a fitted effect of over 50% in size
HT1080NT lethal: qHTS for induction of synthetic lethality in tumor cells producing 2HG: qHTS for the HT-1080-NT fibrosarcoma cell line; AID 686970, 2013; actives 1.6% (n = 360,000); Potency, µM (series often up to 46.1 µM), inactives show top-dose activity, negative = less viability, hits mostly cytotoxic; HT-1080-NT fibrosarcoma viability, CellTiter-Glo ATP luminescence, 48 h;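 also: NT is the 2HG producing partner of a matched IDH1 knockdown line; 0% = DMSO-treated cells and -100% = media-only wells without cells; nearly all actives have a fitted effect of over 55% in size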
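HT-1080-NT; 750 cells/well; 5% FBS RPMI; 48 h compound, 37 degrees C; CellTiter-Glo luminescence; curve fitting and curve-class assignment.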
SW480 rereplic: A quantitative high throughput screen for small molecules that induce DNA re-replication in SW480 colon adenocarcinoma cells; SW480 DNA re-replication, Hoechst DNA content imaging, 48 h; Potency, µM (doses to about 46.1 µM), without a hit: at the top dose re-replication activation, hits mostly activators; actives 1.8% (n = 340,000); AID 624297, 2012; also: % of control where 0% means no effect; nearly all actives have a fitted effect of over 55% in size
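Image-based DNA-content assay: after two days of treatment, nuclei were labelled with the DNA dye Hoechst and imaged, and hits were compounds raising the count of nuclei showing high fluorescence intensity.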
The depositor's hits bear a star; i = inactive; ? = inconclusive; / = no result given. Calls follow the shape of the dose curve; as a rule, active = well fitted curve in the direction sought with a large enough effect; inconclusive = small, poorly fitted or top-dose-only effect, or another doubt; inactive = no such curve, though single readings can be large; an effect the other way counts as inactive or inconclusive. Potency is read from the fitted curve at half-maximal effect.

SMILES	HT1080 IDH1KD tx	KB-3-1 tox	KB-V1 cytotox	MCF10A rereplic	HT1080NT lethal	SW480 rereplic
COc1cccc(/C=N/NC(=O)CCCC(=O)Nc2ccc(Br)cc2)c1	-13%	i	15µM*	4%	-9%	-5%
COc1ccc(OCCn2cc(C=O)c3ccccc32)cc1	-7%	i	i	?	-12%	-7%
CC1CCCN(c2nc3c(c(=O)n(C)c(=O)n3C)n2CCSc2nc3ccccc3s2)C1 (centres undefined)	-10%	?	10µM*	?	-4%	-16%
Cn1cnc([N+](=O)[O-])c1S(=O)(=O)c1ccc(Cl)cc1	6.5µM*	i	i	9.2µM*	9.2µM*	?
COc1ccc2ncc3c(-c4ccc(C)c(C)c4)nn(CC(=O)Nc4ccccc4)c3c2c1	/	i	?	/	/	/
O=C(CCl)Nc1cccc(S(=O)(=O)NC2=NCCC2)c1	16µM*	18µM*	i	?	18µM*	?
COc1ccccc1NC(=O)C(Cc1ccccc1)NS(=O)(=O)c1cccc2nsnc12 (centres undefined)	/	i	i	/	/	/
Cc1ccc(NC2=C/C(=N\S(=O)(=O)c3cccs3)c3ccccc3C2=O)c(C)c1	6.5µM*	6.5µM*	5.2µM*	6.5µM*	7.3µM*	6.5µM*
CC(c1ccon1)N(C)C(=O)CCc1nnc(C2(c3ccc(Cl)cc3)CCC2)o1 (centres undefined)	7%	i	?	0.58µM*	-2%	4%
COc1cc(C(=O)Nc2ccc3ccccc3c2)cc(OC)c1OC	0.58µM*	?	?	2.6µM*	1.3µM*	1.3µM*
CN1C(=O)S/C(=C\c2ccccc2OCc2ccc(C(=O)O)cc2)C1=O	-3%	i	?	?	-1%	4%
Oc1ccc(Cl)cc1CNc1ccc(Br)cn1	-15%	?	i	?	0%	?
COc1cc(NC(=O)c2cc(-c3ccc4c(c3)OCO4)on2)cc(OC)c1OC	5.8µM*	i	?	19%	8.2µM*	-25%
Cc1nn(-c2ccc(F)cc2)c(-n2cccc2)c1C(=O)N1CCN(c2ccc(F)cc2)CC1	/	?	16µM*	/	/	/
COc1ccccc1CNC(=O)C(=O)NCC(c1ccc2c(c1)OCO2)N1CCOCC1 (centres undefined)	/	i	i	/	/	/
O=C(c1ccc(Br)cc1)C(CN1CCOCC1)c1ccccc1 (centres undefined)	7.3µM*	?	?	18µM*	10µM*	?
COc1cccc(-c2ncc3ccccn23)c1	-5%	i	i	-3%	-14%	2%
COc1ccc(CCn2c3c(c(=O)[nH]c2=S)CN(C)CN3)cc1OC	16%	/	/	/	14%	/
CN(C)c1ccc(C2NC(=O)c3ccccc3N2)cc1 (centres undefined)	-23%	?	13µM*	?	-22%	?
CC(=O)/C(C#N)=C1\NC(=O)C(Cc2ccc(C)c(C)c2)S1 (centres undefined)	?	15µM*	5.8µM*	?	-18%	-1%
CCOc1ccc(OCC)c(NS(=O)(=O)c2ccc3c(c2)CCCN3C(C)=O)c1	/	i	i	/	/	/
Cc1ccc(Nc2nc(-c3ccc(S(=O)(=O)N4CCCC4)cc3)cs2)cc1C	?	7.3µM*	2.6µM*	?	?	13%
COc1ccc(CCNC(=O)c2cc3c(=O)[nH]c4ccc(C)cc4c3s2)cc1OC	/	i	i	/	/	/
CCN(CC)S(=O)(=O)c1ccc(NC(=O)CN(c2ccccc2)S(=O)(=O)N(C)C)cc1	/	i	?	/	/	/
